Assay outcomes as filed in PubChem.
This is a sample that favours compounds with a hit; in the whole collection about 19% have one here.
DT40 TDP1 CPT: growth inhibition of DT40 Tdp1-/-;hTDP1 cells with camptothecin (screen for TDP1 inhibitors); chicken DT40 Tdp1-/-;hTDP1 cells + 20 nM CPT, ATP luminescence, 48 h; Potency, µM (highest dose often 46.2 µM), actives largely listed as inhibitors; 420,000 compounds, 12% hits; further: nearly all actives have a fitted effect of over 55% in size
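Cell growth measured by CellTiter-Glo luminescence after a minimum 48 h, 37 C compound exposure with 20 nM CPT in Tdp1-knockout DT40 cells stably expressing hTDP1, seeded 400/well; qHTS titration format.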
uPA surface inh: inhibitors of cell surface uPA generation; cell surface uPA generation assay, qHTS; Potency, µM (series often up to 38.3 µM), actives largely listed as inhibitors; 330,000 compounds, 0.31% hits; AID 540303; active means well fitted inhibition curve with a large enough effect; inconclusive means small, poorly fitted or top-dose-only effect; inactive means no such curve, though single readings can be large or run the other way; tested in mouse RAW 264.7 cells; further: nearly all actives have a fitted effect of over 55% in size
IL-1B inflam inh: blocks inflammasome-driven IL-1 beta release; activity change, % at 57.5 µM; 360,000 compounds, 4.7% hits; THP-1 LPS/ATP IL-1B secretion, AlphaLISA, 16 h; hits give low values; in the data active means activity change below about -50%; inconclusive means mostly about -30% to -49%
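Secreted IL-1B measured by AlphaLISA bead assay after 16 h compound exposure of THP-1 cells; compounds (final up to 57.5 uM) added 1 h before LPS (250 ng/mL) and ATP (1.25 mM) stimulation; lower signal means less secretion.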
TDP1 cell noCPT: qHTS for Inhibitors of human tyrosyl-DNA phosphodiesterase 1 (TDP1): qHTS in cells in absence of CPT; Potency, µM (top dose mostly 46.2 µM), most hits filed as inhibitors; AID 686978, 2013; DT40 Tdp1-/- hTDP1 cells, no CPT, ATP luminescence, 48 h; 420,000 compounds, 15% hits; further: nearly all actives have a fitted effect of over 55% in size
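Stably hTDP1-transfected Tdp1-null chicken DT40 cells were treated with library compounds minus camptothecin and grown for at least 48 hr at 37 °C, after which cellular ATP was quantified by luminescence.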
HT1080NT lethal: kills 2HG-producing HT-1080-NT fibrosarcoma cells; HT-1080-NT fibrosarcoma viability, CellTiter-Glo ATP luminescence, 48 h; Potency, µM (top dose mostly 46.1 µM), hits mostly cytotoxic; 360,000 compounds, 1.6% hits; AID 686970;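 further: NT is the 2HG producing partner of a matched IDH1 knockdown line; nearly all actives have a fitted effect of over 55% in size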
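Viability of the 2HG-overproducing fibrosarcoma line after 48 hours of compound exposure at 37 degrees C was determined by luminescence with CellTiter-Glo, and concentration-effect curves were then fitted and categorized.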
HT1080 IDH1KD tx: kills HT-1080 cells with IDH1 knockdown | Potency, µM (highest dose often 46.1 µM), most hits filed as cytotoxic | 360,000 compounds, 2% hits | HT-1080 IDH1 knockdown viability, ATP luminescence, 48 h
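% activity derives from luminescence (CellTiter-Glo), normalised to DMSO and no-cell wells. HT-1080-IDH1KD cells, 750/well, had 48 h compound exposure at 37 °C.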
Large screens that a line does not name were inactive. Unless noted, the call rests on the fitted dose curve; in most records, active means well fitted curve in the direction sought with a large enough effect; inconclusive means small, poorly fitted or top-dose-only effect, or another doubt; inactive means no such curve, though single readings can be large; an effect the other way counts as inactive or inconclusive.

COC(=O)c1ccc2nc(-c3ccc(C)cc3)c(Cc3cccc(Cl)c3)n2c1	DT40 TDP1 CPT 16µM, TDP1 cell noCPT 16µM (no result: uPA surface inh)
CCC(C)Sc1ccc([C@H]2N[C@@](Cc3ccccc3)(C(=O)OC)[C@H]3C(=O)N(C)C(=O)[C@@H]23)cc1 (stereo not given in full)	DT40 TDP1 CPT inconclusive, IL-1B inflam inh inconclusive, TDP1 cell noCPT inconclusive
CCOC(=O)Cc1csc2nc(-c3ccccc3)nn12	TDP1 cell noCPT inconclusive
COc1cccc(C(=O)C2CCCN(C(=O)c3ccccn3)C2)c1 (stereo not given)	none
COCC(=O)N1CCCC(C(=O)c2ccc(Oc3ccccc3)cc2)C1 (stereo not given)	DT40 TDP1 CPT inconclusive, TDP1 cell noCPT 8.2µM
COc1ccc(Nc2nc3ccc(C)cn3c(=O)c2/C=N/O)cc1	DT40 TDP1 CPT 5.8µM, TDP1 cell noCPT 6.5µM
CCc1ccc(CN2CCc3nc(N4CCN(CC)CC4)ncc3C2)cc1	DT40 TDP1 CPT inconclusive, TDP1 cell noCPT 16.4µM (no result: uPA surface inh, IL-1B inflam inh, HT1080NT lethal, HT1080 IDH1KD tx)
COCCn1c(C)cc(C(=O)CSc2nnc3ccccn23)c1C	none
COCCNC(=O)c1cnc2sc(N3CCCCC3)nn2c1=O	none (no result: uPA surface inh, IL-1B inflam inh, HT1080NT lethal, HT1080 IDH1KD tx)
Cc1cc(O)c(C=O)c2c1C(=O)Oc1c(COC(=O)/C=C/C(=O)O)c(O)c(C(=O)O)c(C)c1O2	none (no result: uPA surface inh, IL-1B inflam inh, HT1080NT lethal, HT1080 IDH1KD tx)
CCn1c(SC)nnc1-c1sc2cc(Cl)ccc2c1Cl	DT40 TDP1 CPT 16µM, IL-1B inflam inh inconclusive, TDP1 cell noCPT inconclusive
COc1cc(S(=O)(=O)N2CCOCC2)ccc1NC(=O)COC(=O)CC12CC3CC(CC(C3)C1)C2	DT40 TDP1 CPT inconclusive, TDP1 cell noCPT 18µM
CCOc1ccc(C/C(O)=C2\C(=O)CC(C)(C)CC2=NCC(=O)O)cc1OCC	none
Cc1nn(CC(=O)N(C)C2(C#N)CCCCC2)c(C)c1[N+](=O)[O-]	none
CC1=C(C(=O)OCc2ccccc2)C(c2cccnc2)n2nnnc2N1 (stereo not given)	DT40 TDP1 CPT inconclusive, TDP1 cell noCPT 16µM
CC(C)(C)OC(=O)NCCCCCNC(=O)c1ncn2c1c(=O)[nH]c1ccccc12	DT40 TDP1 CPT inconclusive, TDP1 cell noCPT 20.6µM (no result: uPA surface inh)
COc1ccc(Cc2[nH]n3c(=O)cc(C)nc3c2-c2ccccc2)cc1	DT40 TDP1 CPT inconclusive, TDP1 cell noCPT inconclusive
Cc1csc(NC(=O)Nc2cccc(Cl)c2)n1	DT40 TDP1 CPT inconclusive, TDP1 cell noCPT 23µM
C=CCN1C(C(=O)c2ccccc2)=C(OC(=O)COc2ccccc2)c2ccccc2S1(=O)=O	DT40 TDP1 CPT inconclusive, TDP1 cell noCPT inconclusive, HT1080NT lethal inconclusive, HT1080 IDH1KD tx inconclusive
N#Cc1c(NC(=O)CCC(=O)O)sc2c1CCCC2	DT40 TDP1 CPT 0.58µM
CCOC(=O)c1sc(NC(=S)NC(=O)C2CCCC2)cc1C	DT40 TDP1 CPT inconclusive, TDP1 cell noCPT 16µM
Cn1cccc1C(C#N)c1ncc(C(F)(F)F)cc1Cl (stereo not given)	DT40 TDP1 CPT inconclusive, TDP1 cell noCPT 7.3µM
O=C(Cc1cccc(NC(=O)C2CCN(C(=O)CCc3ccccc3)CC2)c1)Nc1cccc(C(=O)N2CCCCC2)c1	DT40 TDP1 CPT inconclusive, TDP1 cell noCPT 18.4µM
CC(C)n1c(/N=C/c2ccccc2O)nc2ccccc21	none
Cc1cccc(NC(c2ccccc2F)c2ccc3ccc(C)nc3c2O)n1 (stereo not given)	DT40 TDP1 CPT inconclusive, TDP1 cell noCPT 23µM (no result: uPA surface inh, IL-1B inflam inh, HT1080NT lethal, HT1080 IDH1KD tx)
O=C(NCc1ccccc1)c1cc(-c2ccncc2)nc2ccccc12	DT40 TDP1 CPT inconclusive, TDP1 cell noCPT inconclusive
O=c1cc(CCl)nc(Cc2c(Cl)cccc2Cl)[nH]1	DT40 TDP1 CPT inconclusive, TDP1 cell noCPT inconclusive, HT1080NT lethal 23µM, HT1080 IDH1KD tx 26µM
COC(=O)/C=C1\N/C(=N/c2nc(C)c3cc(OC)ccc3n2)NC1=O	DT40 TDP1 CPT 12µM, TDP1 cell noCPT 9.2µM, HT1080 IDH1KD tx inconclusive
